Source: PubChem BioAssay (NCI)
Compounds without any hit were thinned out: in the full panel of roughly 83,000, 20% have a hit.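 Negative percent growth values reflect cell death: -40 means 40% of the cells present at the start died, and -100 means all died.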 The source made the active and inactive calls. The calls were made as follows: active = growth percent below 10; inactive = the rest.

These molecules were tested on MDA-MB-468 breast (assay: NCI-60 one-dose screen, 48 h (100 = growth as untreated, 0 = no growth, -100 = all killed)). Details: 10 µM unless noted.

SMILES	growth
CC(=O)C1=C(O)C=C2Oc3c(C(=O)/C=C/c4ccccc4)c(O)c(C)c(O)c3[C@]2(C)C1=O	30.3% (inactive)
C=C1C(=O)O[C@H]2[C@H]1CC/C(COC(=O)c1ccc(C#N)cc1)=C\CC[C@@]1(C)O[C@@H]21	-17.2% (active)
O=C(O)C[C@H](O)C[C@H](O)/C=C/c1c(C2CC2)nc2ccccc2c1-c1ccc(F)cc1	75.1% (inactive)
COc1cnc2c(c1)C(=O)c1c-2n(CCCn2ccnc2)c(=O)c2cc(F)ccc12	-35.7% (active)
CCOC(=O)C1=C(c2ccccc2)N=c2s/c(=C/c3ccc(Br)cc3)c(=O)n2C1c1ccc(O)cc1 (stereo not given)	83.7% (inactive)
COc1cc(C(=O)N2CCN(c3ccccc3)CC2)c2ccccc2n1	5.08% (active)
CN1CCN(CC(=O)Nc2ccc(-c3nc4ccccc4s3)cc2)CC1	-11.4% (active)
COc1ccc(Cc2cc(-c3ccccc3C)n[nH]c2=O)cc1	91.1% (inactive)
O=[N+]([O-])c1ccc(NS(=O)(=O)c2ccccc2)c2ccccc12	17% (inactive)
CSC1=NC(=Nc2c(C)cccc2C)C2(CCC(C(C)(C)C)CC2)N1c1ccc(Cl)cc1 (stereo not given)	38.3% (inactive)
CCOc1ccc(NC(=O)Nc2ccc(OCC)cc2)cc1	106% (inactive)
CS(=O)/C(C#N)=C\C=C\c1cccc(Cl)c1 (stereo not given)	3.26% (active)
Cc1nn(-c2ccc(Cl)cc2)c2ncnc(N/N=C/c3cccc([N+](=O)[O-])c3)c12	117% (inactive)
COc1cc2cc(NCc3ccc(F)cc3)nc(C)c2cc1OC	62.8% (inactive)
CCCCCSc1ccc2nc(NC(=O)OCCC)sc2c1	9.55% (active)
C[C@@H](Oc1cc(-c2cnn(C3CC4(CNC4)C3)c2)cnc1N)c1c(Cl)ccc(F)c1Cl	20.5% (inactive)
CC(=O)N1CC(Nc2ccc(OC(F)(F)F)cc2)=CC1=O	13.8% (inactive)
COc1cc2c(c(OC)c1OC)C(=O)CC(c1cccc(C(=O)Nc3ccccc3Br)c1)O2 (stereo not given)	79.1% (inactive)
COc1ccc(C(=O)N2NC(=O)/C(=C/c3ccccc3F)N=C2c2ccccc2)cc1	105% (inactive)
O=C(CCCCCCCC(=O)N1CCCCC1)N1CCCCC1	105% (inactive)

SMILES	growth
c1ccc(-c2n(Cc3ccc4ccccc4c3)cc[n+]2Cc2ccc3ccccc3c2)cc1	-65.5% (active)
NC(=O)CSc1oc(-c2ccccc2)nc1S(=O)(=O)c1ccc(Br)cc1	73.9% (inactive)
O=C(O)CCCl	94.6% (inactive)
O=C(NCCNC(=O)c1cc(S(=O)(=O)NCCc2ccccc2)c(O)c(O)c1O)c1cc(S(=O)(=O)NCCc2ccccc2)c(O)c(O)c1O	83.2% (inactive)
CO[C@@H](C)Cn1c(=O)n(C)c2cnc3ccc(-c4cncc(C(C)(C)O)c4)cc3c21	-45.9% (active)
COc1ccc(/C=C2\N=C(c3ccccc3)N(c3cc(OC)c(OC)cc3C(=O)N3N=C(C)CC3=O)C2=O)cc1	93% (inactive)
Nc1nc2ccccc2c2c(=O)c3ccc(Cl)cc3sc12	3.53% (active)
COc1ccc2nc3ccccc3c(NCc3ccc(F)cc3)c2c1	-23.9% (active)
O=C1/C(=C/C=C/c2ccco2)SC(=S)N1Cc1ccccc1	58.5% (inactive)
Cc1sc2ncnc(Sc3nc4ccccc4[nH]3)c2c1C	-86.6% (active)
COc1cc2nc(N3CCC[C@@H](NC4=CC(=O)c5ccccc5C4=O)C3)nc(N)c2cc1OC	-51.3% (active)
COc1cc(-c2nc3ccccc3o2)cc(CN2CCCCC2)c1O	67.1% (inactive)
CCCc1c(C)nc2scc(-c3ccc(Cl)cc3)n2c1=O	97.9% (inactive)
NC(=O)NNC(=O)c1ccccc1	110% (inactive)
COC(=O)c1cccc2c1N(C)c1c(cccc1C(=O)OC)CC2	124% (inactive)
CC(C)c1ccc(C(=O)Nc2sc3c(c2C#N)CCC(=O)C3)cc1	-45.7% (active)
Cn1nc(C(F)(F)F)cc1-c1cc(Cl)c(OCc2ccc(Cl)cc2)c(-c2ccc(Cl)c(C(F)(F)F)c2)c1O	-16.1% (active)
CC(C)(C)CC(C)(C)n1nnnc1C(NC12CC3CC(CC(C3)C1)C2)c1ccccc1 (stereo not given)	65.7% (inactive)
CC(=O)CC[C@H]1C(=O)N[C@@H](C(C)C)C(=O)N[C@@H](Cc2cc(O)cc(F)c2)C(=O)N2CCC[C@H](N2)C(=O)O[C@H](/C(C)=C/C=C/C(=O)OC(C)(C)C)C/C=C/C=C/[C@H](O)[C@H](C)[C@H]1O	15.1% (inactive)
O=[N+]([O-])c1ccc2c(c1)Cc1cc(F)ccc1-2	53.9% (inactive)
